# Source: PubChem BioAssay (EPA / NIEHS)
# Where “and” joins values, the source holds several entries; their conditions need not be identical. Equal values may be shown once. Records with an inconclusive call do not appear. Where a structure was tested more than once in an assay, its records may differ in their call. Calls of active or inactive are those of the source. Rule for the calls, unless noted: active = hit-call score of the fitted dose curve at least 0.9, where 1 is the maximum; inactive = score below 0.9.
# Columns and labels:
# [1] = CCTE_Shafer_MEA_acute_AB: CCTE's Alamar Blue Assay for Cytotoxicity in the Neural Acute Assay, Shafer Lab (AID 2284069; active = hit-call score of the fitted dose curve at least 0.9, where 1 is the maximum;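 note: active compounds lower the viability signal compared with DMSO wells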)
# Method in brief: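 Resazurin reduction (CellTiter Blue, 1:6 in fresh medium) read at ex 544/em 590 nm marks viability loss relative to DMSO. Cells: primary rat cortical neuron networks on microelectrode arrays, treated after baseline recording at 13 or 15 days in vitro.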
# [2] = CCTE_Shafer_MEA_acute_LDH: CCTE's Lactate Dehydrogenase Assay for Cytotoxicity in the Neural Acute Assay, Shafer Lab (AID 2284086; active = hit-call score of the fitted dose curve at least 0.9, where 1 is the maximum;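 note: active means LDH release rises above DMSO vehicle level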)
# Method in brief: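 Rat cortical neurons cultured on microelectrode arrays; baseline 40-min recording, compound added, second 40-min recording; medium then sampled for released LDH (colorimetric kit, 490 nm). DMSO = negative control.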
# [3] = CCTE_Shafer_MEA_dev_AB: CCTE's Alamar Blue Assay for Cytotoxicity in the Neural Network Formation Assay, Shafer Lab (AID 2284083; active = hit-call score of the fitted dose curve at least 0.9, where 1 is the maximum;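 note: resazurin reduction fluorescence as viability of cultured neurons; twelve days of exposure from plating with re-dosing on DIV 5 and 9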)
# Method in brief: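 Resazurin fluorescence, relative to DMSO, gauges viability after twelve days of exposure that began at plating of rat cortical neurons (1.5 x 10^5 cells/well, 48-well MEA); treatment renewed with full medium exchange on DIV 5 and 9.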
# [4] = CCTE_Shafer_MEA_dev_mutual_information_norm: CCTE's Neural Network Formation Assay for Mutual Information Normalization, Shafer Lab (AID 2284091);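 for AC50: mutual information between electrodes summarised as area under curve across four recording days; potency is for a decrease in mutual information relative to DMSO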
# Method in brief: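 Rat cortical cultures, 48-well MEA, continuous exposure DIV 0–12 with full media/compound change DIV 5 and 9. Readout: inter-electrode mutual information, AxIS adaptive spike detection; AUC across DIV 5/7/9/12 recordings; DMSO baseline, negative fitting direction.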
# [5] = CCTE_Shafer_MEA_dev_correlation_coefficient_mean: CCTE's Neural Network Formation Assay for Mean Correlation Coefficient, Shafer Lab (AID 2284093);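 for AC50: well mean pairwise spike train correlation integrated as AUC over recording days 5 to 12; potency fitted for loss of correlation relative to DMSO vehicle wells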
# Method in brief: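 Primary rat cortical neurons on PEI-coated 48-well MEA plates (16 electrodes/well) were exposed from plating day 0 through DIV12, with compound renewed at DIV5 and 9. Pairwise spike correlations were averaged per well; trapezoidal AUC across DIV5, 7, 9, 12.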
# [6] = UKN2_HCS_IMR90_neural_migration: University of Konstanz (UKN) Leist Lab Neural Crest Cell Migration Assay in human induced IMR90 Pluripotent Stem Cells (UKN2) (AID 2284204); settings: actives raise or lower the signal
# Method in brief: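 iPSC-derived IMR90 neural crest cells on PLO/laminin/fibronectin were seeded around silicone stoppers; after stopper removal, migration in N2-S medium with EGF and FGF ran 24 h before 24 h chemical exposure. Calcein-AM/Hoechst high-content imaging; bidirectional fit versus DMSO.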
# [7] = system: DIO3 (gene 1735); assay: CCTE_GLTED_hDIO3: CCTE's human Deiodinase 3 (DIO3) Inhibition Assay, Great Lakes Toxicology and Ecology Division (GLTED) Lab (AID 2284055; active = hit-call score of the fitted dose curve at least 0.9, where 1 is the maximum;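 for AC50: potency is for inhibition seen as loss of released iodide signal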)
# Method in brief: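 Absorbance from the Sandell-Kolthoff reaction reports iodide released by human DIO3 during a 3-hour incubation with chemical. Inhibition scored as signal loss against DMSO controls.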
# [8] = UKN5_HCS_SBAD2_cell_viability: Viability Assessment in the University of Konstanz (UKN) Leist Lab Neurite Outgrowth Assay in human iPSC-derived immature Dorsal Root Ganglia Neurons (UKN5) (AID 2284056)
# Method: UKN5_HCS_SBAD2 is a cell-based, multiplexed-readout assay screening for neurite outgrowth and cell viability that uses SBAD2 (peripheral neurons differentiated from iPSC), a human peripheral nervous system cell line, with measurements taken at […] after chemical dosing in a microplate: 96-well plate. UKN5, also referred to as PeriTox, is an assay that uses human iPSC line SBAD2 as a model of peripheral neurons. Following 24 hr chemical exposures in multi-well plates, neurite area is evaluated as a marker of neurite outgrowth using high-content imaging of cells stained with calcein-AM. Cell viability is assessed using stain Hoechst H-33342.UKN5_HCS_SBAD2_cell_viability is an assay component measured from the UKN5_HCS_SBAD2 assay. It is designed to make measurements of enzyme activity, a form of viability reporter, as detected with Fluorescence intensity signals by HCS Fluorescent Imaging.The assay endpoint UKN5_HCS_SBAD2_cell_viability was analyzed with bidirectional fitting relative to DMSO as the negative control and baseline of activity. Using a type of viability reporter, gain or loss-of-signal activity can be used to understand viability effects. To generalize the intended target to other relatable targets, this assay endpoint is annotated to the cell cycle intended target family, where the subfamily is viability.
# The previously differentiated immature peripheral neurons are thawed and seeded on Matrigel coated plates (1:40 diluted) in 75 ul medium composed of 75% N2-S medium and 25% KSR medium, supplemented with CHIR99021 (1.5 uM), SU5402 (5 uM) and DAPT (gamma-Secretase inhibitor IX, 5 uM) at a density of 100.000 cells/cm2. One hour after seeding, treatment compounds are added to the cells in 25 ul of similar to culture medium in which cells were seeded. 23 h after toxicant application, cells are live-stained with H-33342 and calcein-AM and incubated for 60 min. After 24 h of treatment (including staining), the cells are imaged using a high-content microscope (Cellomics VTI Array Scan).
# [9] = UKN5_HCS_SBAD2_neurite_outgrowth: University of Konstanz (UKN) Leist Lab Neurite Outgrowth Assay in human iPSC-derived immature Dorsal Root Ganglia Neurons (UKN5) (AID 2284070); settings: actives raise or lower the signal
# Method in brief: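 Read-out: calcein-AM-stained neurite area by high-content imaging, Hoechst H-33342 for viability, after 24 h exposure of iPSC-derived immature dorsal root ganglia neurons. Activity fitted in both directions relative to DMSO baseline.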
# [10] = UKN4_HCS_LUHMES_neurite_outgrowth: University of Konstanz (UKN) Leist Lab Neurite Outgrowth Assay in human LUHMES cells (UKN4) (AID 2284206); settings: actives raise or lower the signal
# Method in brief: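 Day 0 switch to differentiation medium; day 2 replate (30000 cells/well) without cAMP and GDNF; compounds added 30 min–2 h later. At 23.5 h, 30 min calcein-AM/H-33342 live stain, then imaging.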
smiles,measurement,setting,value
CCCN(CCC)c1c([N+](=O)[O-])cc(C(F)(F)F)cc1[N+](=O)[O-],outcome,[1],inactive
same,outcome,[2],inactive
O=C(O)COc1ccc(Cl)cc1Cl,outcome,[3],inactive
same,AC50,[4],12.1 µM (active)
same,outcome,[5],inactive
same,outcome,[6],inactive
CCC(C)(NC(=O)c1cc(Cl)c(C)c(Cl)c1)C(=O)CCl (stereo not given),AC50,[7],41.2 µM (active)
CC(C)N(C(=O)COc1nnc(C(F)(F)F)s1)c1ccc(F)cc1,outcome,[8],inactive
same,outcome,[9],inactive
same,AC50,[3],7.79 µM (active)
same,outcome,[3],inactive
same,outcome,[2],inactive
same,outcome,[4],inactive
same,AC50,[5],15 µM (active)
same,outcome,[5],inactive
same,outcome,[6],inactive
same,outcome,[10],inactive
COP(=S)(OC)Oc1ccc([N+](=O)[O-])cc1,AC50,[3],24.3 µM (active)
same,outcome,[4],inactive
same,AC50,[5],23 µM (active)
same,outcome,[10],inactive
CNC(=O)/C=C(\C)OP(=O)(OC)OC,outcome,[1],inactive
same,outcome,[2],inactive
O=S1OCC2C(CO1)C1(Cl)C(Cl)=C(Cl)C2(Cl)C1(Cl)Cl (stereo not given),outcome,[1],inactive
same,AC50,[3],9.32 µM (active)
same,outcome,[2],inactive
same,AC50,[4],7.83 µM (active)
same,AC50,[5],8.13 µM (active)
same,AC50,[6],13.9 µM (active)
same,AC50,[10],16.3 µM (active)
CCC(C)Nc1c([N+](=O)[O-])cc(C(C)(C)C)cc1[N+](=O)[O-] (stereo not given),outcome,[1],inactive
Clc1ccccc1-c1nnc(-c2ccccc2Cl)nn1,outcome,[1],inactive
same,outcome,[2],inactive
CCOCN(C(=O)CCl)c1c(C)cccc1CC,AC50,[7],58.1 µM (active)
O=[N+]([O-])/N=C1\NCCN1Cc1ccc(Cl)nc1,outcome,[8],inactive
same,outcome,[9],inactive
same,outcome,[4],inactive
same,outcome,[5],inactive
same,outcome,[6],inactive
same,outcome,[10],inactive
CCC(C)(C)C(=O)OC1=C(c2ccc(Cl)cc2Cl)C(=O)OC12CCCCC2,outcome,[1],inactive
same,outcome,[3],inactive
same,outcome,[2],inactive
same,outcome,[4],inactive
same,outcome,[5],inactive
same,outcome,[10],inactive
C[C@H]1[C@H](c2ccc(Cl)cc2)SC(=O)N1C(=O)NC1CCCCC1,outcome,[2],inactive
Oc1cc(Cl)ccc1Oc1ccc(Cl)cc1Cl,AC50,[7],85.5 µM (active)
same,outcome,[1],inactive
same,AC50,[3],14.2 µM (active)
same,outcome,[2],inactive
same,AC50,[4],8.5 µM (active)
same,AC50,[5],9.23 µM (active)
ClC1C(Cl)C(Cl)C(Cl)C(Cl)C1Cl (stereo not given),outcome,[8],inactive
same,outcome,[9],inactive
same,outcome,[3],inactive
same,outcome,[2],inactive
same,outcome,[4],inactive
same,outcome,[5],inactive
same,outcome,[6],inactive
same,outcome,[10],inactive
O=C1c2ccccc2C(=O)N1SC(Cl)(Cl)Cl,AC50,[1],20 µM (active)
same,outcome,[2],inactive
Oc1ccc(Cl)cc1Cc1ccccc1,AC50,[7],158 µM (active)
same,outcome,[1],inactive
same,outcome,[2],inactive
CNC(=O)CSP(=S)(OC)OC,AC50,[3],50 µM (active) and 26.8 µM (active)
same,AC50,[4],50 µM (active)
same,outcome,[4],inactive
same,AC50,[5],50 µM (active) and 15 µM (active)
CC1(C)C(C=C(Cl)Cl)C1C(=O)OC(C#N)c1ccc(F)c(Oc2ccccc2)c1 (stereo not given),outcome,[1],inactive
same,AC50,[3],64.4 µM (active)
same,outcome,[3],inactive
same,outcome,[2],inactive
same,AC50,[4],268 nM (active) and 6.41 µM (active) and 2.77 µM (active)
same,AC50,[5],1.06 µM (active) and 8.22 µM (active) and 7.24 µM (active)
same,outcome,[6],inactive
O=C(O)C(F)(F)C(F)(F)C(F)(F)C(F)(F)C(F)(F)C(F)(F)C(F)(F)F,AC50,[8],768 µM (active)
same,AC50,[9],899 µM (active)
same,outcome,[4],inactive
same,outcome,[5],inactive
same,outcome,[6],inactive
same,AC50,[10],78.1 µM (active)
CC[C@H](C)[C@H]1O[C@]2(C=C[C@@H]1C)C[C@@H]1C[C@@H](C/C=C(\C)[C@@H](O[C@H]3C[C@H](OC)[C@@H](O[C@H]4C[C@H](OC)[C@@H](O)[C@H](C)O4)[C@H](C)O3)[C@@H](C)/C=C/C=C3\CO[C@@H]4[C@H](O)C(C)=C[C@@H](C(=O)O1)[C@]34O)O2 (tested in a mixture with another compound),AC50,[3],7.85 µM (active)
same,outcome,[3],inactive
same,outcome,[2],inactive
same,AC50,[4],2.68 nM (active) and 0.647 nM (active)
same,AC50,[5],89.5 nM (active) and 4.11 nM (active)
same,AC50,[6],3.78 µM (active)
CC1(c2ccc(Oc3ccccc3)cc2)OC(=O)N(Nc2ccccc2)C1=O (stereo not given),AC50,[3],4.56 µM (active)
same,AC50,[4],1.34 µM (active)
same,AC50,[5],1.79 µM (active)
same,outcome,[6],inactive
O=C(O)CCCOc1ccc(Cl)cc1Cl,outcome,[1],inactive
same,outcome,[2],inactive
CCCN(CCOc1c(Cl)cc(Cl)cc1Cl)C(=O)n1ccnc1,outcome,[1],inactive
same,outcome,[2],inactive
N#Cc1c(Cl)c(Cl)c(Cl)c(C#N)c1Cl,AC50,[7],0.404 µM (active)
same,outcome,[1],inactive
COP(=S)(OC)Oc1ccc(SC)c(C)c1,outcome,[1],inactive
N#CN,outcome,[1],inactive
same,outcome,[2],inactive
COP(=O)(OC)OC=C(Cl)Cl,AC50,[3],30.4 µM (active)
same,AC50,[4],0.378 µM (active)
same,outcome,[4],inactive
same,AC50,[5],0.656 µM (active)
same,outcome,[5],inactive
same,outcome,[6],inactive
O=S(=O)(O)C(F)(F)C(F)(F)C(F)(F)C(F)(F)C(F)(F)C(F)(F)C(F)(F)C(F)(F)F,outcome,[7],inactive
same,AC50,[8],770 µM (active)
same,outcome,[1],inactive
same,AC50,[9],752 µM (active)
same,AC50,[3],50 µM (active)
same,AC50,[4],25 µM (active)
same,outcome,[4],inactive
same,AC50,[5],68.6 µM (active)
same,outcome,[5],inactive
same,AC50,[6],114 µM (active)
same,outcome,[6],inactive
same,AC50,[10],19.1 µM (active)
